Compound activity deposited in PubChem by several laboratories.
Rows were chosen to be rich in hits. Some 12% of all compounds tested hit in one or more screens of this group.
Cl transport mod – KCC2 cotransporter modulators, thallium flux, primary screen, cell-based, HEK293 KCC2, FluoZin-2 fluorescence, MLSMR; Solute carrier family 12 member 5 (Homo sapiens), Q9H2X9; KCC2 cells, thallium flux FluoZin-2 fluorescence; B-score of Tl+ flux slope (higher = more flux/activation; lower = inhibition) at 10 µM; hit rate 2.2% among 190,000; AID 1456, 2008;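 active means thallium flux slope and its plate-corrected score both differing from the plate sample mean at a set confidence after two filtering rounds, in either direction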;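 further: slope of fluorescence scaled to starting intensity during 10 to 20 s after thallium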
Insulin prom up – insulin promoter activators in MIN6 cells, imaging, high-content screening, mouse beta cells; MIN6 insulin promoter-GFP reporter; stronger effect = higher value; z-score at 5 µM; hit rate 0.3% among 190,000; AID 1625, 2009;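 active means z-score above 3 at 5 µM with at least 500 cells counted in the well; inconclusive means wells under 500 cells, flagged as cytotoxic or low count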
ROMK primary – ROMK potassium channel modulators, primary screen, cell-based, thallium flux, MLSMR library; Tet-inducible ROMK, thallium flux fluorescence; actives lie on both sides; B-score at 10 µM; hit rate 2% among 130,000; ATP-sensitive inward rectifier potassium channel 1 (Homo sapiens), P48048;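 active means signal ratio slope over the read window, or its plate-corrected B-score, at least 3 SD from the plate mean, either direction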;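 further: B-score of the F/F0 ratio slope over 7 to 12 s after thallium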
Target sequence (P48048 whole entry, looked up): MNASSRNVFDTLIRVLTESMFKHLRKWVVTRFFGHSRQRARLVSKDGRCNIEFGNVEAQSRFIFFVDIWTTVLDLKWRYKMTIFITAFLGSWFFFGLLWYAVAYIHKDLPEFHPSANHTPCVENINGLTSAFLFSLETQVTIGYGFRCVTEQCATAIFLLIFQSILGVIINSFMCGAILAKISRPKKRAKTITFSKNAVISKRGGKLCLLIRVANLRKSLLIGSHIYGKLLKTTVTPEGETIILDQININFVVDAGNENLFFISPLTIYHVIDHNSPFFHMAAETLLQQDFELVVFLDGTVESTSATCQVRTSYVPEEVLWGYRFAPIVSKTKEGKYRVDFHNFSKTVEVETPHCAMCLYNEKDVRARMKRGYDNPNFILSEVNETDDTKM
WT yeast gro inh – growth inhibition of WT strain, primary screen, mitochondrial fusion inhibitor project, WT and mutant strains, chemical genetic. AID 1362, 2008. mitochondrial fusion phenotypic screen. hit rate 2.1% among 190,000. inhibition, % at 10 µM; in the data active means inhibition above about 58%; tested in S. cerevisiae
Insulin prom inh – inhibitors of insulin promoter-driven GFP, primary screen, imaging, TRM-6 cells (human fetal islet line), eGFP reporter, cell count. reporter expression induced with tamoxifen. hit rate 0.9% among 130,000. inhibition, % at 2 µM;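 active means inhibition above the mean plus 3 SD, with well images judged a real hit on visual review, cut at about 60% in these data, passing the limit was not always enough; inconclusive means inhibition over the cutoff but images rejected on review; inactive means inhibition not above the cutoff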
L major viab – Leishmania major promastigote growth inhibition, primary screen | AID 1063, 2008 | inhibition, % at 10 µM | hit rate 9% among 200,000 | Leishmania major promastigotes, resazurin fluorescence viability; in the data active means inhibition above about 50%;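 further: promastigotes grown with compound for 44 hours at 28 °C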
The depositor's hits bear a star; ? = inconclusive; . = not tested or not shown.

SMILES	Cl transport mod	Insulin prom up	ROMK primary	WT yeast gro inh	Insulin prom inh	L major viab
CCC(=O)NC(c1ccc(OC)cc1)c1c(O)ccc2ccccc12 (stereo not drawn)	-0.57	0.14	1.31	-3.6	.	98.7*
O=C(Nc1cccc(S(=O)(=O)N2CCCCC2)c1)c1cnccn1	-0.0214	0.82	-0.0354	-2.7	36.4	86.6*
CC(=O)c1cccc(N=c2scc(-c3ccc(S(=O)(=O)N4CCOCC4)cc3)n2CCO)c1	-0.564	?	-2.53	-3.4	.	94.9*
CCOC(=O)Cc1csc(NC(=O)NC2(C(F)(F)F)Oc3ccc(Cl)cc3O2)n1 (stereo not drawn)	0.896	-0.66	-0.105	22.6	-47.8	52.9*
CC1(CC(=O)Nc2ccccc2)NC(=S)N(c2ccccc2)N1 (stereo not drawn)	-0.34	-0.17	0.368	-0.8	.	-4.6
O=C(Nc1ccc(OC(F)(F)F)cc1)c1ccc2ccccc2n1	0.0227	-0.35	-0.0765	5.4	-25.9	-1.8
Cc1ccc(N=Cc2cc(Cc3ccccc3Cl)cc([N+](=O)[O-])c2O)c(O)c1	-1.31	-0.49	.	-2.8	0.0	72.8*
Cn1nc(C(=O)NNC(=O)COc2ccccc2)c2ccccc2c1=O	0.903	0.12	.	4.5	-13.5	55.0*
CCCc1cc(=O)[nH]c(SCc2cccnc2)n1	-0.277	0.28	-0.428	7.2	-342.1	-1.8
COc1cccc(Nc2c3c(nc4c(-c5ccccc5)c(C)nn24)CCC3)c1	1.44	-0.14	.	67.2*	93.8*	30.2
CCC(=O)Nc1cccc(-c2cnc3ccccc3n2)c1	-0.836	0.82	0.0662	-10.5	8.7	7.7
Cc1ccc(Oc2ncc(CN3CC(C)OC(C)C3)s2)cc1 (stereo not drawn)	0.148	.	.	40.9	-50.0	52.2*
Cc1cc(NC(=O)C2CCCN2C(=O)Nc2c(C)cccc2C)ccc1-n1cnnn1 (stereo not drawn)	-0.731	0.19	-1.09	-7.8	10.0	-5.7
COc1cccc2c(=S)c(CCC(C)=O)c(C)[nH]c12	-0.125	1.1	.	3.6	.	-4.8
O=C(CCl)Nc1cc(-c2ccccc2)nn1-c1ccccc1	0.115	.	.	12.5	86.7*	98.5*
CCCCNC(=O)CSc1nc(N)c(C(=O)Nc2ccc(OC)cc2)s1	-1.27	-0.4	.	.	.	.
Cc1sc2nc(CN(C(=O)c3cccs3)C3CCCC3)[nH]c(=O)c2c1C	-0.993	-0.8	.	6.8	.	20.0
CCOC(=O)Cc1nn(C)c(=O)c2ccccc12	1.2	-0.63	.	30.0	-8.6	-2.0
C=C(C)[C@@H]1CCC2(C(=O)O)CC[C@]3(C)[C@H](CC[C@@H]4[C@@]5(C)CCC(=O)C(C)(C)[C@@H]5CC[C@]43C)[C@@H]12 (stereo partly drawn)	1.9	-0.34	2.84	23.4	-5.0	-5.6
CN(c1ccccc1)S(=O)(=O)c1cc(Cl)ccc1Cl	-1.36	-0.03	-0.283	-3.1	-57.1	-3.5
CCOCCCNC(=S)N1CCCN(c2nc3cc(C)ccc3cc2C#N)CC1	-1.4	-1.75	-0.147	28.0	-84.6	35.2
CNCCOc1ccccc1C(C)(C)C	-0.00428	-0.28	0.926	5.5	-19.4	2.4
O=C(c1cccc(Cl)c1)N1CCC(N2CCC(C(=O)N3CCOCC3)CC2)CC1	1.05	1.26	.	-2.2	.	41.6
CCOC(=O)CC(=O)CSc1nc(C)nc2c1oc1ccccc12	-0.797	-0.02	-0.466	83.0*	-15.2	-6.7
COc1cccc(C2CC(c3ccc(Cl)cc3)Nc3nc(N)nn32)c1 (stereo not drawn)	0.6	.	.	7.4	.	-8.8
SMILES	Cl transport mod	Insulin prom up	ROMK primary	WT yeast gro inh	Insulin prom inh	L major viab
O=C1c2cccc3c([N+](=O)[O-])ccc(c23)C(=O)N1c1ccccn1	-0.612	1.99	-1.78	15.1	.	100.5*
CC(C)Cn1[nH]c2c3c(ccc2c1=O)C(=O)c1ccccc1C3=O	-0.265	0.65	.	13.2	0.0	90.1*
Cc1ccc(N(NC(=O)C(O)(c2ccccc2)c2ccccc2)C(=O)CCl)cc1	-0.764	-0.23	1.05	-19.1	-170.0	88.1*
O=C(N/N=C/c1ccc2c(c1)OCO2)c1sc2cc(Cl)ccc2c1Cl	-0.16	-0.39	.	-14.7	.	10.6
CC(=O)/C(=N\Nc1ccc(C)cc1)N1CCOCC1	0.165	-1.28	.	43.9	55.2	-1.7
Cc1ccc(-n2[nH]c(C)c(/C=N/Nc3ccc([N+](=O)[O-])cc3[N+](=O)[O-])c2=O)cc1C	-3.93	0.48	.	70.1*	.	-15.8
Cn1nc(NC(=O)CC(C)(C)CC(=O)O)c2ccccc21	1.39	0.47	0.618	.	.	.
O=C(c1ccccc1)c1ccc(OCCCCN2CCCCC2)cc1	-0.154	-0.95	-0.807	4.7	-62.1	97.7*
